SW480 rereplic: inducers of DNA re-replication in SW480 colon cancer cells; SW480 DNA re-replication, Hoechst DNA content imaging, 48 h; Potency, µM (top dose mostly 46.1 µM), usual class: activators; 340,000 tested, 1.8% active; AID 624297; further: nearly all actives have a fitted effect of over 55% in size
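SW480 cells exposed to compounds for 48 hr at 37 C, 5% CO2, then Hoechst-stained 40 min. Nuclear DNA content imaged by fluorescence scanning (405 nm excitation, 500-530 nm emission); re-replication scored as increased high-intensity nuclei.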
IL1B secr inh: blocks inflammasome-driven IL-1 beta release | THP-1 LPS/ATP IL-1B secretion, AlphaLISA, 16 h; hits give low values | activity change, % at 57.5 µM | 360,000 tested, 4.7% active; in the data active means activity change below about -50%; inconclusive means mostly about -30% to -49%
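Secreted IL-1B measured by AlphaLISA bead assay after 16 h compound exposure of THP-1 cells; compounds (final up to 57.5 uM) added 1 h before LPS (250 ng/mL) and ATP (1.25 mM) stimulation; lower signal means less secretion.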
VP16 counter: inhibits Gal4-VP16 luciferase reporter, ROR gamma counter-screen. Drosophila S2 Gal4-VP16 UAS-luciferase, luminescence, 20 h. Potency, µM (doses to about 53.6 µM), actives largely listed as inhibitors. 310,000 tested, 3.5% active. AID 2546;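 further: Gal4-VP16 expression switched on by copper sulfate through the metallothionein promoter; nearly all actives have a fitted effect of over 50% in size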
RORgamma inh: inhibitors of mouse ROR gamma transcriptional activity; 310,000 tested, 5.4% active; P51450; Potency, µM (highest dose often 53.6 µM), actives largely listed as inhibitors; Drosophila S2 Gal4-RORgamma UAS-luciferase reporter, 20 h; AID 2551; further: nearly all actives have a fitted effect of over 60% in size
Target sequence (P51450 whole entry, looked up, the tested form may be a part): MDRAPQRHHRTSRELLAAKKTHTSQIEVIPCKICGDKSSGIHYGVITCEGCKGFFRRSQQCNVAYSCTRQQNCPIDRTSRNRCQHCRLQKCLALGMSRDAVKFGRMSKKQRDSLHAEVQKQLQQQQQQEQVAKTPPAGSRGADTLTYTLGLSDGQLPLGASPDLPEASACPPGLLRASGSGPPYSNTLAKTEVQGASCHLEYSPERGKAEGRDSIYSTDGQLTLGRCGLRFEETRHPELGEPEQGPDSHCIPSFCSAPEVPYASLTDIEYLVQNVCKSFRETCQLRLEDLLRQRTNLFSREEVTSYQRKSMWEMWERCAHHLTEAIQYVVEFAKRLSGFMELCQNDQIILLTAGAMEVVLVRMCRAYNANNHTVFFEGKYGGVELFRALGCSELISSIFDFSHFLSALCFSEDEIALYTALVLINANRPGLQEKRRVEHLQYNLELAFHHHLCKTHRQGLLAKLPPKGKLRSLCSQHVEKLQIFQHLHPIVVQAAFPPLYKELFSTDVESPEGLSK
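A Gal4/UAS one-hybrid system in insect cells: metallothionein-promoter Gal4–ROR gamma fusion plus Photinus luciferase reporter. Copper sulfate 700 uM final, 20 hr ambient incubation, luminescent detection after 10 min with reagent.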
MCF10A rereplic: induces DNA re-replication in MCF 10a normal breast cells. MCF 10A DNA re-replication, Hoechst nuclear intensity, 48 h. Potency, µM (doses to about 46.1 µM), usual class: activators. 350,000 tested, 2.9% active. AID 624296; further: nearly all actives have a fitted effect of over 50% in size
A number is an active result; – = inactive; ? = inconclusive; · = no result given; [ ] = remark or other dose. Sampled rows, rich in hits. Any-hit rate of the full collection: about 11%. Unless noted, the call rests on the fitted dose curve; in most records, active means well fitted curve in the direction sought with a large enough effect; inconclusive means small, poorly fitted or top-dose-only effect, or another doubt; inactive means no such curve, though single readings can be large; an effect the other way counts as inactive or inconclusive.

SMILES | SW480 rereplic | IL1B secr inh | VP16 counter | RORgamma inh | MCF10A rereplic
COc1ccc(-c2cnc3c(c2)CCC3(C#N)C#N)cc1 | 3.3µM | – | – | ? | 4.1µM
CC[C@H](C)[C@H](NC(=O)[C@@H](NC(=O)CNC(=O)[C@@H](N)CC(C)C)[C@@H](C)O)C(=O)N1CCC[C@H]1C(=O)NCC(=O)O | · | · | – | – | ·
O=C(C1CCCCC1)N(Cc1nc2sc3c(c2c(=O)[nH]1)CCCC3)Cc1cccs1 | – | – | ? | 11µM | ?
COc1ccc(S(=O)(=O)NCc2ccncc2)cc1NC(=O)c1ccccc1 | – | – | · | · | –
COc1ccc(/C=N/NC(=O)CCn2nc(C)cc2C)cc1 | – | – | – | – | –
COc1ccc(-n2c(CCc3ccccc3)nnc2SCC(=O)c2ccccc2)cc1 | – | -80 | – | – | ?
O=C(NCc1ccco1)c1ccc([N+](=O)[O-])o1 | ? | -61.4 | – | 5.01µM | ?
Cc1ccccc1NC(=S)N(CCCN1CCCCC1)Cc1ccco1 | – | – | – | – | –
OC(CCc1ccncc1)COc1ccccc1 (stereo unspecified) | – | – | · | · | –
Cc1cccc(OCC(=O)Nc2ccc3c(c2)OCCO3)c1 | –[9.22 µM] | – | – | – | –
CCOC(=O)CCc1ccc(NC(=O)/C=C/c2ccc([N+](=O)[O-])o2)cc1 | 7.3µM | -80 | · | · | 9.2µM
CNC(=O)C1Cc2c(-c3ccc(Cl)cc3)ccnc2O1 (stereo unspecified) | · | – | · | · | ·
COc1cc(C/C=C/c2ccccc2)c(OC)cc1O | · | · | – | ? | ·
CC(C)Cn1c(-c2csc(C(C)C)c2)n[nH]c1=S | ? | – | –[10 µM] | 2µM | ?
Cc1cc(C)c(C#N)c(SCC(O)COc2ccc(Br)cc2)n1 (stereo unspecified) | – | -56.1 | – | – | ?
COCCCN1C(=O)c2[nH]nc(-c3ccccc3O)c2C1c1cccc(Cl)c1 (stereo unspecified) | 16µM | – | ? | ? | 15µM
O=C(Cc1ccc(-c2ccccc2)cc1)NCc1ccccc1 | 1.3µM | – | – | –[10 µM] | 0.116µM
Cc1cc(N/N=C/c2ccncc2)nc2ccccc12 | – | – | – | ? | –
COc1cc(C=NNC(=O)C(=O)Nc2cccc(Cl)c2)cc(OC)c1O | · | – | · | · | ·
CCCCC(C=O)CC (stereo unspecified) | · | · | – | – | ·
COC(=O)c1ccc2c(=O)n(Cc3ccc(C(=O)NCCCN4CCC(C)CC4)cc3)c(=S)[nH]c2c1 | ? | -106.1 | ? | ? | –
CN1C(=O)C(=O)/C(=C(/O)c2ccc(Br)cc2)C1c1ccccc1F (stereo unspecified) | – | – | – | – | –
c1c2c(cc3sc(N4CCOCC4)nc13)OCCO2 | – | – | 4.5µM | 3.5µM | –
O=C(Nc1cccc(C(=O)N2CCOCC2)c1)c1ccccc1Cl | – | – | – | – | –
COc1ccc(-c2oc3c(c2C#CC2(O)CCCCC2)C(OC(C)=O)CCC3)cc1 (stereo unspecified) | · | – | · | · | ·
SMILES | SW480 rereplic | IL1B secr inh | VP16 counter | RORgamma inh | MCF10A rereplic
Cc1ccc(NC(=O)NCc2ccc3c(c2)OCO3)cc1C | – | -62.7 | – | – | ?
CCN(CC(=O)Nc1c(F)cccc1F)C(=O)C1CCCN(C(=O)c2ccc(Cl)cc2)C1 (stereo unspecified) | – | – | 11.2µM | 10µM | –
O=C(NC1CCCC1)C(c1ccco1)N1CCN(c2c(Cl)cncc2Cl)CC1 (stereo unspecified) | · | – | · | · | ·
CCOC(=O)OCC1OC(c2ccccc2)C=CC1Oc1ccc2oc(=O)cc(C)c2c1 (stereo unspecified) | · | · | –[10 µM] | –[10 µM] | ·
COc1ccc(CNCC(O)(c2ccccc2)c2ccc(F)cc2)cc1 (stereo unspecified) | ? | -88.7 | ? | – | –
CC(C)C(NC(=O)c1ccccc1F)C(=O)NCCCn1ccnc1 (stereo unspecified) | – | – | · | · | –
Cc1ccc(Nc2n[nH]c(C)c2[N+](=O)[O-])cc1 | – | -54.4 | – | – | –
COCc1nnc(NC(=O)c2ccc(S(=O)(=O)N(C)C3CCCCC3)cc2)o1 | – | – | 4.5µM | 1.6µM | –
CCc1nnc(NC(=S)Nc2ccccc2)s1 | – | – | 0.89µM | 0.28µM | –
CC(C)(C)NC(=O)CN(C(=O)Cn1nnc(-c2ccc(Cl)cc2)n1)C1CCN(Cc2ccccc2)CC1 | ? | -82 | – | – | ?
COc1ccccc1CNC(=O)c1ccc2nc3[nH]c4ccccc4c3nc2c1 | ? | -53 | ? | – | 18µM
CC(=O)C1=C(c2ccccc2)N(C(C)=O)n2c(C)nnc2S1 | ? | -97 | 18µM | 11µM | ?
C=C(C)COc1ccc(-c2nc(N)nc(C(F)(F)F)c2-c2ccc(OC)cc2)c(O)c1 | 21µM | – | – | – | 2.6µM
O=C(Nc1nnc(-c2cccs2)o1)C1CC1 | – | – | 7.08µM | 7.08µM | –
Cc1ccc(OCc2nc3ccccc3n2C(C)C(=O)Nc2c(C)cccc2C)cc1 (stereo unspecified) | · | – | · | · | ·
CCCCCCCCCCCCOCC1CO1 (stereo unspecified) | · | · | – | – | ·
CCOC(=O)[C@]12CCC=C1N(Cc1ccccc1)C(=O)[C@H](CC(=O)N1CCN(C(=O)c3ccco3)CC1)C2 | · | – | · | · | ·
Cc1nc(-c2ccc(C(=O)Nc3cc(S(N)(=O)=O)ccc3C)cc2)cs1 | – | – | – | – | –
Cc1nc2ccc(C(=O)Nc3ccc4c(c3)OCC(=O)N4)cn2c1N(C)C(=O)CCc1ccccc1 | · | – | · | · | ·
CCOc1cc(/C=C/C(=O)c2ccc(O)cc2)ccc1OCC(=O)N(C)C | ? | -103 | – | – | ?
COc1cccc(C(=O)N/N=C(/c2ccccc2)c2ccccn2)c1 | ? | -51.6 | 0.141µM | 0.1µM | ?
CCc1nc(NCc2ccc3c(c2)OCO3)c2oc3ccccc3c2n1 | – | – | – | – | ?
O=c1[nH]cc(F)c(=O)n1C1OC(CO)C(O)C1O (stereo unspecified) | · | – | · | · | ·
COc1ccccc1-c1sc2cc3c(cc2c1C#Cc1cncn1C)OCO3 | – | – | · | · | ?
O=C(/C=C/c1cccc(Cl)c1)Nc1ncccn1 | – | – | – | – | –

Screens from PubChem BioAssay.
